The source of these data is PubChem BioAssay.

Assay [1] in a line: HepG2 liver cancer cell viability effects, profiling panel, resazurin fluorescence, 24 h, PK04 Diversity Set (AID 1172). As to conditions: higher = more signal.
Assay [2] in a line: basal S. cerevisiae growth modulation, no modifier, primary screen, OD600, strain BY4716, 24 h, basal condition (AID 1173). As to conditions: OD600, 24 h, higher = more signal, called active from +8 up or from −8 down.
Assay [3] can be described thus: MM1S myeloma cell viability, profiling panel, resazurin fluorescence, basal, 24 h, PK04 Diversity Set (AID 1174).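 Also: MM1S multiple myeloma cell line.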 As to conditions: higher = more signal, called active from +8 up or from −8 down. (Resazurin is reduced to fluorescent resorufin, in cell work by metabolically active cells.)
Assay [4] has as its target Dihydroorotate dehydrogenase (quinone), mitochondrial (Plasmodium falciparum (isolate 3D7)) (UniProt Q08210). The experiment in a line: PfDHODH enzyme inhibitors, primary screen, biochemical, C-terminal His tag, absorbance 600 nm (AID 1175).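 Also: recombinant parasite enzyme with a five histidine tag at its C terminus.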 As to conditions: DCIP absorbance 600 nm, higher = more signal, called active from +8 up or from −8 down.
Assay [5] is described as follows: P. aeruginosa biofilm formation inhibitors, primary screen, strain PAO1, LB-PBS medium, absorbance 600 nm (AID 1176). As to conditions: P. aeruginosa PAO1 growth/biofilm, A600, 12 h; higher = more signal.
The nature of assay [6]: S. cerevisiae RM11-1a growth modifiers, primary screen, strain RM11-1a, OD600, basal, 24 h (AID 1177).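 Also: cultures grown under basal conditions with no added stressor.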 As to conditions: OD600, 24 h, higher = more signal, called active from +8 up or from −8 down.
A short description of assay [7]: E. coli acrAB mutant growth effects, primary screen, E. coli filamentation inducers, strain DRC39, OD650, 24 h (AID 1178).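 Also: growth measured as culture turbidity by optical density at 650 nm.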 As to conditions: higher = more signal, called active from +8 up or from −8 down.
Assay [8] in a line: E. coli acrAB mutant growth effects, primary screen, E. coli filamentation inducers, strain DRC39, OD650, 48 h (AID 1179).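 Also: screen aims at cell division blockers that make cells filament.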 As to conditions: E. coli DRC39 delta-acrAB growth, higher = more signal, called active from +8 up or from −8 down.
The nature of assay [9]: RPMI8226 myeloma cell viability, profiling panel, resazurin fluorescence, basal, 24 h, PK04 Diversity Set (AID 1180).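 Also: RPMI8826 multiple myeloma cell line at 5000 cells per well.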 As to conditions: higher = more signal.
Assay [10] deals with E3 ubiquitin-protein ligase XIAP (Homo sapiens) (UniProt P98170). The experiment in a line: XIAP binders, primary screen, biophysical, small-molecule microarray, fluorescence 635 nm (AID 1181).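 Also: score merges 667 nm emission and signal to noise over triplicate slides.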 As to conditions: small-molecule microarray binding, higher = more signal.
The test system of assay [11] is XIP peptide (Xip251-270) binding. The experiment in a line: small-molecule binders of XIP peptide, primary screen, biochemical, small-molecule microarray, fluorescence 635/667 nm, 0.1 µg/mL protein (AID 1182). As to conditions: fluorescent protein binding, 635 nm, higher = more signal, called active from +8 up or from −8 down.
In a further assay the test system is XIP peptide (Xip251-270). Put plainly: small-molecule binders of XIP peptide, primary screen, biochemical, small-molecule microarray, fluorescence 635/667 nm, 0.5 µg/mL protein (AID 1183). As to conditions: small-molecule microarray binding, fluorescence 635 nm; higher = more signal.
The nature of assay [12]: Plasmodium falciparum growth inhibition, primary screen, strain 3D7, DAPI fluorescence, 100 nL (AID 1184).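 Also: parasites grown inside human red blood cells in medium with human serum.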 As to conditions: P. falciparum 3D7 growth, 3 d, higher = more signal.
For assay [13], the target named is Homeobox protein Hox-A13 (Mus musculus) (UniProt Q62424). The experiment in a line: inhibitors of HoxA13-DNA binding, primary screen, biochemical, fluorescence polarization, labeled oligonucleotide (AID 1185). As to conditions: 15 min, higher = more signal, called active from +8 up or from −8 down. On the technique in general: Fluorescence polarisation rises when a labelled molecule tumbles more slowly, as on binding a larger partner.

Assay [14] can be described thus: inhibitors of hydroxyurea-induced Chk1 phosphorylation, primary screen, imaging, HeLa, phospho-Chk1 antibody, percent positive cells (AID 1186). As to conditions: hydroxyurea-induced phospho-Chk1 immunofluorescence imaging, higher = more signal.
Assay [15] is described as follows: inhibitors of hydroxyurea-induced Chk1 phosphorylation, primary screen, imaging, HeLa, phospho-Chk1 nuclear intensity (AID 1187). As to conditions: hydroxyurea-induced phospho-Chk1 immunofluorescence imaging, higher = more signal.

Activity calls are given as the source filed them. Unless noted, no rule for the calls is given here.

Sequence of Dihydroorotate dehydrogenase (quinone), mitochondrial (Plasmodium falciparum (isolate 3D7)) (Q08210 whole entry, looked up): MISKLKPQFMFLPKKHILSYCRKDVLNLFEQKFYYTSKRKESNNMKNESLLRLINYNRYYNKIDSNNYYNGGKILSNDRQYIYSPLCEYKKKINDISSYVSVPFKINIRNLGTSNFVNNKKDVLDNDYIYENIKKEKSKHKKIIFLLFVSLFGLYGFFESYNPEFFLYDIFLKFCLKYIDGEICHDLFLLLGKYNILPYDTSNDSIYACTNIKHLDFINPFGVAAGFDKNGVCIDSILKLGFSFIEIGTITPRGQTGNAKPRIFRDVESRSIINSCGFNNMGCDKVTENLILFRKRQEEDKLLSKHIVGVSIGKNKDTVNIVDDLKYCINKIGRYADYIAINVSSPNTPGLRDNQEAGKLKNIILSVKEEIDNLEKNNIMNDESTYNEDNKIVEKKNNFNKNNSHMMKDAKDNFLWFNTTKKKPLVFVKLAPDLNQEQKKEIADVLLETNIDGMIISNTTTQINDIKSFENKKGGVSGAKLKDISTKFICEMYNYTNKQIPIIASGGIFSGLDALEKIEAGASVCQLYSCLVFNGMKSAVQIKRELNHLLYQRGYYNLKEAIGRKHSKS
Sequence of E3 ubiquitin-protein ligase XIAP (Homo sapiens) (P98170 whole entry, looked up): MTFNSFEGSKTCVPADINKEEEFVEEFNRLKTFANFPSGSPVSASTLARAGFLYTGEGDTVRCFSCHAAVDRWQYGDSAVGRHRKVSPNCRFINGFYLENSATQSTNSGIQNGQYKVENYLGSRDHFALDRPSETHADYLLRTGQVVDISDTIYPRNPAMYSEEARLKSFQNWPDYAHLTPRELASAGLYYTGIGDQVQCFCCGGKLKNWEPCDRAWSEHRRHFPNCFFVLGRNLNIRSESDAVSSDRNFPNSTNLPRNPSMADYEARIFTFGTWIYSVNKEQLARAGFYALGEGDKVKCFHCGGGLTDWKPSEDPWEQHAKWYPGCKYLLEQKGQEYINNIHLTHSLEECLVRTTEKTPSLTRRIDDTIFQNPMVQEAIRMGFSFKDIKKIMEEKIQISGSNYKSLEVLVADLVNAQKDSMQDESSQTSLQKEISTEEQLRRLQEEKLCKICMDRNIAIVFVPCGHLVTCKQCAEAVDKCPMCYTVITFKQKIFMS
Sequence of Homeobox protein Hox-A13 (Mus musculus) (Q62424 whole entry, looked up): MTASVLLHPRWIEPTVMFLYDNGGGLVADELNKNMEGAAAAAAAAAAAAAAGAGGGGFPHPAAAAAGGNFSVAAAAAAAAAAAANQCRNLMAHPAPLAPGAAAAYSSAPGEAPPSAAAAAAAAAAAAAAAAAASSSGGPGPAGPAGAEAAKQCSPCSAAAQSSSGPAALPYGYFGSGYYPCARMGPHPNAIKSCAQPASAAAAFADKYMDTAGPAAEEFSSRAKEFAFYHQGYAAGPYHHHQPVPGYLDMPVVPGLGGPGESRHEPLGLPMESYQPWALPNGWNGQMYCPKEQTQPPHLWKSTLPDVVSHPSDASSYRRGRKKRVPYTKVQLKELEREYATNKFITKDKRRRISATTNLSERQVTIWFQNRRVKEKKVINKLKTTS

Turning to `COC(=O)[C@@]1(Cc2ccccc2)[C@@H]2[C@@H](CC(=O)[C@H]2CC(=O)C(=O)N(C)C)CN1C(=O)c1ccccc1`, the z-score in assay [1] is 0.166; in assay [2], 1.55 (inactive); in [3], -1.18 (inactive); in [5], 0.535 (inactive); in [6], 1.02 (inactive); in assay [7] it was -0.49 (inactive). In addition, the z-score in assay [8] is -0.0021 (inactive); in assay [9] it was -0.0757; in [12], -1.23; in assay [13], -4.98 (inactive); in assay [14] it was 0.273 (inactive); in assay [15], 0.082 (inactive). The composite z-score in [4] is 0.823 (inactive); in assay [10], 0.0464; in [11] it was -0.282 (inactive); in the assay on XIP peptide (Xip251-270) it was -0.0913.
Turning to `CCCCC(=C=CC[C@H](O)c1ccc(OCCO)cc1)C[C@H](O)c1ccccn1`, the z-score in assay [1] was 0.325; in [2], -0.265 (inactive); in [3] it was 0.747 (inactive); in assay [5] it was -0.247 (inactive); in [6], 0.387 (inactive); in assay [7], 1.45 (inactive). In addition, the z-score in [8] was 0.949 (inactive); in assay [9], 1.76; in assay [12], -0.593; in assay [13] it was -5.18 (inactive); in assay [14], 0.203 (inactive); in [15], 0.451 (inactive). In addition, the composite z-score in [4] was -2.06 (inactive); in assay [10], -0.142; in assay [11], 0.575 (inactive); in the assay with XIP peptide (Xip251-270), 0.645.
In the case of `CC(C)C[C@H]1NC(=O)[C@@H](C)NC(=O)[C@@]23C(=O)N[C@@H](Cc4ccccc4)C2[C@H](C)[C@@]2(C)O[C@H]2C3/C=C/C/C=C\CNC1=O` (some centres undefined), the z-score in [1] was -0.328; in assay [2], -0.808 (inactive); in assay [3], 0.0814 (inactive); in assay [5], 0.531 (inactive); in assay [6], -1.27 (inactive); in assay [7] it was -0.46 (inactive). Also, the z-score in assay [8] is 0.184 (inactive); in assay [9], 0.184; in assay [12] it was 0.234; in [13], -6.94 (inactive); in assay [14] it was 0.255 (inactive); in assay [15], 0.0218 (inactive). For the same compound, the composite z-score is -1 (inactive) in [4], -0.102 in assay [10], 1.06 (inactive) in assay [11] and 0.679 in the assay on XIP peptide (Xip251-270).
On to `COCCOC(=O)N1C(=O)[C@@]2(c3cc(C#CCC(C(=O)OC)C(=O)OC)ccc31)[C@H](C(=O)N1CCc3cc(OC)c(OC)cc3C1)[C@H]1C(=O)O[C@H](c3ccccc3)[C@H](c3ccccc3)N1[C@@H]2c1ccc(O)cc1`, for which the z-score in assay [1] is 0.227; in assay [2], 0.541 (inactive); in assay [3], -0.0494 (inactive); in assay [5], -0.0757 (inactive); in assay [6] it was 1.34 (inactive); in [7], 0.992 (inactive). Also, the z-score is 0.199 (inactive) in assay [8]; -0.888 in [9]; -2.02 in [12]; -1.46 (inactive) in [13]; 0.182 (inactive) in assay [14]; 0.424 (inactive) in [15]. For the same compound, the composite z-score in assay [4] is -0.0728 (inactive); in [10], -0.0034; in assay [11], 0.596 (inactive); in the assay with XIP peptide (Xip251-270), 0.676.
Turning to `CCCCN1CC=CC23O[C@@H]4C=CCOC(=O)[C@@H]4[C@H]2C(=O)N(C(CO)C(C)C)[C@@H]3C1=O` (some centres undefined), the z-score in assay [1] was -0.469; in assay [2], 0.303 (inactive); in [3] it was -0.908 (inactive); in assay [5] it was 0.0405 (inactive); in [6], 0.707 (inactive); in assay [7], -0.781 (inactive). For the same compound, the z-score in assay [8] was -0.825 (inactive); in assay [9], -0.844; in [12], -0.156; in [13], -5.09 (inactive); in [14] it was 0.216 (inactive); in [15], 0.118 (inactive). Moreover, the composite z-score in assay [4] was -0.221 (inactive); in assay [10], -0.22; in assay [11], -0.332 (inactive); in the assay with XIP peptide (Xip251-270), -0.186.
Take `O=c1cccc(-c2ccccc2C(F)(F)F)o1`: the z-score in assay [1] is -0.719; in assay [2] it was -3.23 (inactive); in assay [3], -0.256 (inactive); in assay [5] it was 0.698 (inactive); in [6], -0.432 (inactive); in assay [7], -0.736 (inactive). Further, the z-score is -0.275 (inactive) in assay [8]; -0.59 in [9]; 1.58 in [12]; -1.43 (inactive) in assay [13]; -0.968 (inactive) in [14]; -1.66 (inactive) in assay [15]. Besides, the composite z-score in [4] was -0.636 (inactive); in [10], 0.144; in [11], -0.808 (inactive); with XIP peptide (Xip251-270) it was -0.597.
As to `CCC[C@@H]1[C@@H](Sc2ccccc2)[C@@H](C(=O)O)[C@H](c2ccc(C)cc2)N1S(=O)(=O)c1ccc(C)cc1`, the z-score in assay [1] is -0.428; in assay [2], -1.99 (inactive); in assay [3], -0.0959 (inactive); in assay [5] it was 0.257 (inactive); in assay [6], -0.122 (inactive); in assay [7], -0.008 (inactive). Also, the z-score is 0.329 (inactive) in assay [8]; -0.862 in assay [9]; 0.552 in assay [12]; -5.85 (inactive) in assay [13]; 0.275 (inactive) in assay [14]; 0.971 (inactive) in assay [15]. Also, the composite z-score in [4] was -1.04 (inactive); in [10], -0.0062; in [11], 0.163 (inactive); in the assay with XIP peptide (Xip251-270), 0.787.
In the case of `COCCOC(=O)N1C(=O)[C@@]2(c3cc(C#Cc4ccc(OC)cc4)ccc31)[C@H](C(=O)Nc1nc3ccccc3s1)[C@H]1C(=O)O[C@H](c3ccccc3)[C@H](c3ccccc3)N1[C@@H]2c1ccccc1OCCO`, the z-score in assay [1] was 1.17; in [2], 0.86 (inactive); in assay [3], 1.34 (inactive); in [5], 1.89 (inactive); in assay [6], 0.972 (inactive); in [7], 0.285 (inactive). Moreover, the z-score in assay [8] was 0.376 (inactive); in [9], 1.85; in assay [12], -1.96; in assay [13], 3.56 (inactive); in [14] it was -0.338 (inactive); in assay [15], -0.538 (inactive). Besides, the composite z-score is -0.882 (inactive) in assay [4], -0.221 in [10], 0.71 (inactive) in assay [11] and 0.594 in the assay with XIP peptide (Xip251-270).
As for `C=CC[C@]1(C(=O)N(C)C)COC(c2ccc(OCCCO)cc2)=N1`, the z-score in assay [1] was 0.0446; in [2] it was -2.54 (inactive); in assay [3], 0.41 (inactive); in assay [5], 1.21 (inactive); in assay [6], 0.919 (inactive); in [7], 0.386 (inactive). Also, the z-score in assay [8] was -2.8 (inactive); in assay [9], 0.764; in [12], -1.7; in assay [13], -2.35 (inactive); in [14], -0.491 (inactive); in [15], -0.146 (inactive). Further, the composite z-score in assay [4] was -0.261 (inactive); in assay [10], 0.202; in assay [11] it was 0.113 (inactive); in the assay with XIP peptide (Xip251-270) it was 0.907.
